The campaign covered roughly 1,900 compounds. About 1,200 (63%) were called active. So high a share suggests a set chosen from earlier hits. Not all results are given here. Unmarked numbers belong to inactive results.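 How the source made its calls: active means mean activation above the mean of solvent-only control wells plus 3 SD (cut at about 22% in these data); inactive means the rest.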
test: GAA30 FXN promoter activators, confirmation, counter-screen for GAA850 frataxin promoter activator project, cell-based, luminescence, HEK293, lucGAA30, triplicate (AID 588350); conditions: HEK293 lucGAA30 FXN promoter luciferase, 24 h; at 6 µM; hits give high values; DMSO = 0%, 5 µM ipriflavone = 100%;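 further: counterscreen of GAA850 promoter hits where activity marks nonselective or luminescence artifacts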

SMILES	activation
Oc1ccccc1-c1cc(-c2ccc(Cl)cc2)n[nH]1	124% (active)
CC(C)(C)N1C(=O)[C@H]2[C@@H](c3ccc(Br)cc3)N3C(=O)N(c4cccc(Cl)c4)C(=O)[C@@]3(C)[C@H]2C1=O	20.4%
O=c1oc2ccccc2cc1-c1csc(Nc2ccc(O)cc2)n1	148% (active)
CC[C@@]12C(=O)N(c3ccccc3)C(=O)N1[C@H](c1ccc(Br)cc1)[C@@H]1C(=O)N(C(C)(C)C)C(=O)[C@@H]12	21.7%
Cc1ccc(NC(=O)c2sc3nc(N)c(C#N)cc3c2N)cc1	61.2% (active)
COc1ccc(-c2nnc(SCC(=O)c3cccs3)o2)c(OC)c1	88.6% (active)
CCCCc1ccc(NC(=S)N2CCCC(CO)C2)cc1 (stereo not drawn)	102% (active)
CC(C)(C)C(=O)c1cnc(Nc2ccccc2)s1	126% (active)
Cc1cc(C)n2nc(CNS(=O)(=O)c3c(F)c(F)c(F)c(F)c3F)nc2n1	21.4%
CCN(C[C@H]1N[C@@](CC)(C(=O)OC)[C@H]2C(=O)N(Cc3ccccc3)C(=O)[C@@H]12)S(=O)(=O)c1ccc(C(F)(F)F)cc1	22.6% (active)
COc1cc(/C=N/Nc2nc3ccccc3s2)ccc1O	124% (active)
COc1ccc(/C=C/C(=O)Nc2ccc(C34CC5CC(CC(O)(C5)C3)C4)cc2)cc1OC	64.1% (active)
Cc1noc(C)c1-c1ccc2ncnc(NC(C)c3ccco3)c2c1 (stereo not drawn)	40.9% (active)
CN(C)[C@@H]1C(=O)C(C(N)=O)=C(O)[C@@]2(O)C(=O)C3=C(O)c4c(O)ccc(Cl)c4[C@@H](O)[C@H]3C[C@@H]12	25.7% (active)
COc1ccccc1N1CCN(C(=O)c2cc(-c3ccc(Br)cc3)on2)CC1	-9.05%
O=C(N/N=C/C=C/c1ccco1)c1cccs1	82.6% (active)
CSc1nc(N)c(C#N)c(-c2ccccc2Cl)c1C#N	25.8% (active)
COCCn1c(=NC(=O)c2ccccc2[N+](=O)[O-])sc2cc(S(C)(=O)=O)ccc21	51.5% (active)
COc1ccc(N(CCC#N)S(=O)(=O)c2ccc(Cl)cc2)cc1	11.8%
c1ccc(-c2cc(-c3ccccc3)[nH]n2)cc1	129% (active)
N#CC1=C(SCc2ccc(C#N)cc2)N=C(N)C(c2nc(-c3ccccc3)cs2)C12CCCCC2 (stereo not drawn)	2.61%
O=C(CC1NCCc2ccccc21)Nc1cccc(Cl)c1 (stereo not drawn)	69% (active)
Cc1cc(C(=O)N/N=C\C(Br)=C\c2ccccc2)c(C)o1	58.9% (active)
COc1ccc(C2Nc3ccccc3C(=O)N2c2ccc(Cl)cc2)cc1Cn1cc([N+](=O)[O-])cn1 (stereo not drawn)	92.3% (active)
Cc1ccc(-c2nc3ccccc3[nH]c2=O)cc1	101% (active)

SMILES	activation
Cn1c(CCN2CCCCCC2)nc2cc(NC(=O)Nc3ccccc3)ccc21	122% (active)
CN1C(=O)/C(=C\c2cc(Br)cs2)c2ccccc21	102% (active)
CC(Sc1nc2c([nH]c3ccccc32)c(=O)n1C)c1ccccc1 (stereo not drawn)	22.8% (active)
CCCNC(=O)c1c(Cl)cnn1-c1ccc(C)cc1	108% (active)
CCOc1ccc(N2C(=O)CC(N(CCc3ccc(OC)c(OC)c3)C(=S)Nc3ccccc3)C2=O)cc1 (stereo not drawn)	-9.82%
CCOC(=O)c1cc2c(=O)n3ccccc3nc2n(CC(C)C)c1=NC(=O)c1c(-c2c(F)cccc2Cl)noc1C	-0.82%
N#Cc1c(N)nc2c3c(sc(=N)c2c1N)NC(=O)CC3c1ccccc1Cl (stereo not drawn)	25.4% (active)
CCC1(CC)Cc2ccccc2-c2nc(CCl)[nH]c(=O)c21	-4.18%
Cc1ccc2cc(/C=N/Nc3ccc(C(=O)O)cc3)c(Cl)nc2c1	109% (active)
CCc1ccc(N(C(=O)c2csnn2)C(C(=O)NC2CCCCC2)c2ccncc2)cc1 (stereo not drawn)	26.5% (active)
COc1cc(C#Cc2ccc3cc(CCCO)oc(=O)c3c2)cc(OC)c1	7.14%
C=C1c2c(Cl)ccc(O)c2C(O)=C2C(=O)[C@]3(O)C(O)=C(C(N)=O)C(=O)[C@@H](N(C)C)[C@@H]3[C@@H](O)C12 (stereo partly drawn)	18.7%
C[C@@]12C(=O)N(c3cccc(Br)c3)C(=O)N1[C@H](c1ccc(Cl)cc1)[C@@H]1C(=O)N(C3CCCCC3)C(=O)[C@@H]12	0.25%
N#CCSc1nc2ccccc2c(=O)n1-c1ccccc1	16.1%
Cc1nnc(Sc2nc3c(c(=O)[nH]c(=O)n3C)n2Cc2ccccc2)s1	12.3%
CN(C)C(=S)N=c1ssc(=S)n1Cc1ccco1	12.5%
COC(=O)c1ccc(CSc2nc3ccccc3c(=O)n2-c2cccc(OC)c2)o1	19.9%
CN(C)S(=O)(=O)c1ccc2oc(SCC(=O)Nc3ccccc3F)nc2c1	127% (active)
O=c1[nH]cnc2c1c(-c1ccccc1)cn2-c1ccc(F)cc1	11.4%
COc1ccc(-c2csc(Cc3nc(O)cs3)n2)cc1	-53.3%
O=C(NC1CCCC1)c1cc(-c2ccccc2)on1	161% (active)
COc1ccc(NC(=O)CSc2nc(SC)ns2)c(OC)c1	119% (active)
Cc1ccc(C(=O)NNc2ncnc3ccccc23)cc1	79.1% (active)
CCCCCOc1ccc(CSC2=NCCN2)cc1[N+](=O)[O-]	79.1% (active)
COc1cccc(Nc2nc(N)c([N+](=O)[O-])c(NCc3ccco3)n2)c1	42% (active)

SMILES	activation
CC(C)CCC(C)NC(=O)c1ccc2nccnc2c1 (stereo not drawn)	77% (active)
Cc1nc(-c2ccc(F)cc2)c(CC(=O)Nc2cc(S(=O)(=O)N3CCCCC3)ccc2C)s1	16.7%
Fc1ccc2nc(N3CCCCC3)sc2c1	95.9% (active)
Cn1c(=O)n(C)c2cc(S(=O)(=O)N3CCCc4ccccc43)ccc21	1.6%
Nc1ccc(C(=O)Nc2ccccc2N)cc1	54.8% (active)
O=C(CSc1cccc2cccnc12)N/N=C/c1cccnc1	-15.3%
CC(C)c1cc(C(=O)N/N=C/C(Br)=C/c2ccccc2)n[nH]1	-1.66%
COc1ccc(-c2csc(Nc3ccc(O)cc3)n2)cc1	107% (active)
CC1(C(=O)N/N=C/c2cc3c(cc2Br)OCO3)CC1(Br)Br (stereo not drawn)	30.7% (active)
Cc1ccc(-c2c3c(=O)n(C)c(=O)n(C)c3cn2-n2cnnc2)cc1	-0.74%
CNc1nc(Nc2ccc(C)c(Cl)c2)nc(N)c1[N+](=O)[O-]	159% (active)
CC(C)(C)c1ccc(C(=O)NCc2ccco2)cc1	102% (active)
Cc1ccccc1Nc1c([N+](=O)[O-])ccc2nonc12	29.2% (active)
CCCCn1c(SCC(=O)NCCc2ccc(OC)c(OC)c2)nc2c1c(=O)n(C)c(=O)n2C	26.9% (active)
CCOc1ccc(Nc2oc(Cc3ccccc3)nc2C#N)cc1	58.9% (active)
O=C(Nc1ccc2c(c1)OCCO2)c1cnccn1	87.7% (active)
CN(C(=O)c1cc2c(=O)n3ccccc3nc2s1)C1CCCCC1	116% (active)
Cc1cc(=O)oc(C)c1C(=O)NCc1ccc(F)cc1	14.5%
CC[C@]1(C(=O)OC)[C@H]2C(=O)N(Cc3ccccc3)C(=O)[C@H]2[C@H]2CN=C(SCc3ccccc3)N21	15.5%
Fc1ccccc1/C=N/Nc1cc(N2CCCCC2)ncn1	118% (active)
O=C(CN(c1cc(C(F)(F)F)ccc1Cl)S(=O)(=O)c1ccccc1)NCc1cccnc1	20.5%
O=C1[C@H]2[C@@H](c3ccc(Cl)cc3)N3C(=O)N(c4cccc(F)c4)C(=O)[C@@]3(Cc3ccccc3)[C@H]2C(=O)N1C1CCCCC1	16.9%
COc1ccccc1C1=Nc2cccc3cccc(c23)N1	15.9%
O=C(COc1ccc(Cl)cc1Cl)NCCCNC(=O)c1cnccn1	11.8%
Cc1cc(C)nc(S/C=C/C(=O)c2ccccc2)n1	-58.6%

SMILES	activation
Cc1c(-c2ccccc2)nc(N)c(C#N)c1-c1cccs1	23.3% (active)
Cc1ccc(-n2c(C)cc(/C=C(\C#N)C(=O)NCC3CCCO3)c2C)cc1 (stereo not drawn)	110% (active)
CC1(C(=O)NCc2cccc3ccccc23)CCN1Cc1ccc(-c2ccccc2)o1 (stereo not drawn)	24.2% (active)
CC1CCc2sc3nc(N4CCN(CCO)CC4)n4ncnc4c3c2C1 (stereo not drawn)	61.1% (active)
O=C(NCc1ccco1)c1ccc(Cn2c(=O)c3sccc3n(Cc3ccc(F)cc3)c2=O)cc1	24.6% (active)
CCCCNC(=O)N(O)C1N(/N=C/c2ccccc2O)C(=S)SC1(C)C (stereo not drawn)	26.7% (active)
O=C(Nc1nnc(S(=O)(=O)N2CCCCCC2)s1)c1cccc(Br)c1	31.3% (active)
O=C(NCCCn1ccnc1)c1cc(-c2ccccc2)on1	204% (active)
CCC(=O)NC(=Nc1nc2ccccc2s1)NC(=O)CC	129% (active)
Cc1ccc(C2Nc3cccc4cccc(c34)N2)cc1	24.8% (active)
CCOC(=O)c1cc2cc(C)ccc2[nH]1	74.2% (active)
O=C1N=C(N2CCCC2)S/C1=C\c1cccc(Br)c1	60.8% (active)
O=C1[C@H]2[C@@H](c3ccc(F)cc3)N3C(=O)N(c4ccc(C(F)(F)F)cc4)C(=O)[C@@]3(Cc3ccccc3)[C@H]2C(=O)N1C1CCCCC1	26.3% (active)
O=[N+]([O-])c1ccc(C=Nc2ccc(Cl)cc2Cl)s1	-6.04%
COc1ccc(-n2cc(-c3ccccc3)c3c(=S)nc[nH]c32)cc1	15.8%
CN(C)CCNC(=O)c1ccc(Cl)c2cc3ccccc3nc12	-3.95%
CC[C@]1(C(=O)OC)[C@H]2C(=O)N(Cc3ccccc3)C(=O)[C@H]2[C@H]2CN=C(SCc3ccc(C#N)cc3)N21	23.6% (active)
CC(C)c1ccc(NS(=O)(=O)c2cn(C)c(=O)n(C)c2=O)cc1	13.1%
Cc1cc(OCc2cc(C(=O)NCc3cc(C(C)C)no3)no2)cc(C)c1Cl	110% (active)
COC(=O)[C@@]1(C)[C@H]2C(=O)N(Cc3ccccc3)C(=O)[C@H]2[C@H]2CN=C(SCC3CC3)N21	29.2% (active)
CC1(Cc2cccc(C#N)c2)C(=O)Nc2ccc(-c3cccc(C(F)(F)F)c3)cc21 (stereo not drawn)	10.6%
COc1ccc2[nH]c(=O)c(CN(Cc3nnnn3CCc3ccccc3)CC3CCCO3)cc2c1 (stereo not drawn)	-9.61%
COc1ccc(Cl)cc1NC(=O)CN(C)C(=O)CCCc1c[nH]c2ccccc12	16.9%

Source: PubChem BioAssay AID588350 (The Scripps Research Institute Molecular Screening Center, 2011)
